The text below walks through data of PMC11062922 (Nature Chemical Biology, 2023).

Common to all, as to design: species or system human, MV4-11 + K-562 + COLO205 + SK-N-BE2 + OVCAR-8
One experiment concerns ATM. The conditions noted are these: read-out: apparent Kd, n = 1.
The subject of the next experiment is BCR. The conditions noted are these: read-out: apparent Kd, n = 1.
A further experiment has as its system CAMKK2. To be noted: read-out: apparent Kd, n = 1.
A further experiment relates to CHEK1. The conditions noted are these: read-out: apparent Kd, n = 1.
Another experiment has as its system EPHA4. The conditions noted are these: read-out: apparent Kd, n = 1.
A further experiment concerns EPHA5. To be noted: read-out: apparent Kd, n = 1.
For the next experiment, the system named is EPHB2. The conditions noted are these: read-out: apparent Kd, n = 1.
In a further experiment the test system is EPHB4. To be noted: read-out: apparent Kd, n = 1.
The subject of the next experiment is PRKACA. To be noted: read-out: apparent Kd, n = 1.
The subject of a further experiment is PRKACB. The conditions noted are these: read-out: apparent Kd, n = 1.
In another experiment the test system is RPS6KA4. To be noted: read-out: apparent Kd, n = 1.
For a further experiment, the system named is TNK1. The conditions noted are these: read-out: apparent Kd, n = 1.
The next experiment deals with TNK2. To be noted: read-out: apparent Kd, n = 1.
The subject of another experiment is AURKA. The conditions noted are these: read-out: apparent Kd, compound concentrations: 100 nM and 1000 nM (sheet 'Samples'), n = 1.
Another experiment deals with CSNK1D. The conditions noted are these: read-out: apparent Kd; compound concentrations: 100 nM and 1000 nM (sheet 'Samples'), CATDS: 0.19590664085395099; n = 1.
The test system of the next experiment is MAPK9. The conditions noted are these: read-out: apparent Kd, compound concentrations: 100 nM and 1000 nM (sheet 'Samples'), n = 1.
Another experiment has as its system MARK3. The conditions noted are these: read-out: apparent Kd, compound concentrations: 100 nM and 1000 nM (sheet 'Samples'), n = 1.
In a further experiment the test system is PRKAG2. To be noted: read-out: apparent Kd, compound concentrations: 100 nM and 1000 nM (sheet 'Samples'), n = 1.
Another experiment concerns CDK16. To be noted: read-out: apparent Kd; compound concentrations: 100 nM and 1000 nM (sheet 'Samples'), CATDS: 6.29330119004379E-3; n = 1.
In a further experiment the test system is STK4. To be noted: read-out: apparent Kd; compound concentrations: 100 nM and 1000 nM (sheet 'Samples'), CATDS: 6.7227641521754398E-3; n = 1.
[1] abbreviates: compound concentrations:100 nM and 1000 nM (sheet 'Samples').

Like-named read-outs stand apart in the source and are kept apart here.

Regarding `NCCNS(=O)(=O)c1ccc(-c2ccnc3[nH]ccc23)cc1` [GSK977617A], the potency estimated from few doses was 295 nM in the experiment with ATM (setting [1]); 244 nM with BCR (setting [1]); 1970 nM with CAMKK2 (setting [1]); 2250 nM with CHEK1 (setting [1]); 287 nM with EPHA4 (setting [1]); 267 nM in the experiment on EPHA5 (setting [1]). Besides, the potency estimated from few doses in the experiment with EPHB2 (setting [1]) was 189 nM; in the experiment on EPHB4 (setting [1]), 171 nM; in the experiment with PRKACA (setting [1]) it was 361 nM; with PRKACB (setting [1]), 571 nM; in the experiment on RPS6KA4 (setting [1]), 588 nM; with TNK1 (setting [1]) it was 181 nM. For the same compound, the potency estimated from few doses in the experiment on TNK2 (setting [1]) is 233 nM.
Consider `CCOC(=O)N1CCC(n2cnc(-c3ccc(F)cc3)c2-c2ccnc(N)n2)CC1` [SB-219952], for which the potency estimated from few doses was 901 nM in the experiment with AURKA (CATDS: 9.8512895449749706E-3); 701 nM with CAMKK2 (compound concentrations: 100 nM and 1000 nM (sheet 'Samples'), CATDS: 1.08972773288713E-2); 1390 nM with CHEK1 (compound concentrations: 100 nM and 1000 nM (sheet 'Samples'), CATDS: 8.4863258398705493E-3); 9.15 nM with CSNK1D; 493 nM with EPHA4 (compound concentrations: 100 nM and 1000 nM (sheet 'Samples'), CATDS: 1.2785015902171799E-2); 397 nM with EPHA5 (compound concentrations: 100 nM and 1000 nM (sheet 'Samples'), CATDS: 1.42398980321412E-2). The potency estimated from few doses is 329 nM with EPHB2 (compound concentrations: 100 nM and 1000 nM (sheet 'Samples'), CATDS: 1.57002336523176E-2); 344 nM in the experiment on EPHB4 (compound concentrations: 100 nM and 1000 nM (sheet 'Samples'), CATDS: 1.53468623139909E-2); 107 nM with MAPK9 (CATDS: 3.1045225372311899E-2); 1300 nM in the experiment with MARK3 (CATDS: 8.6555083221940901E-3); 1690 nM in the experiment on PRKACA (compound concentrations: 100 nM and 1000 nM (sheet 'Samples'), CATDS: 8.0141425433071494E-3); 1730 nM in the experiment with PRKACB (compound concentrations: 100 nM and 1000 nM (sheet 'Samples'), CATDS: 7.9637145567790901E-3). The potency estimated from few doses in the experiment on PRKAG2 (CATDS: 9.8371603155967009E-3) is 905 nM; with TNK1 (compound concentrations: 100 nM and 1000 nM (sheet 'Samples'), CATDS: 1.30567209660681E-2) it was 472 nM; in the experiment with TNK2 (compound concentrations: 100 nM and 1000 nM (sheet 'Samples'), CATDS: 1.6319458510121398E-2) it was 307 nM.
As for `COc1ccc(Nc2ncc(C#N)c(Nc3ccccc3C(N)=O)n2)cc1N1CCN(C)CC1.Cl` [GSK1558669A], the potency estimated from few doses in the experiment with AURKA (CATDS: 3.9666626948294099E-2) is 12 nM; in the experiment on BCR (compound concentrations: 100 nM and 1000 nM (sheet 'Samples'), CATDS: 1.27803345453226E-2) it was 96.9 nM; in the experiment on CAMKK2 (compound concentrations: 100 nM and 1000 nM (sheet 'Samples'), CATDS: 6.1789819356504504E-3), 1430 nM; in the experiment on CDK16, 1270 nM; in the experiment on CHEK1 (compound concentrations: 100 nM and 1000 nM (sheet 'Samples'), CATDS: 1.1194862883684801E-2) it was 137 nM; in the experiment on MAPK9 (CATDS: 7.8754696697006001E-3) it was 427 nM. In addition, the potency estimated from few doses in the experiment on MARK3 (CATDS: 1.02819135302623E-2) was 174 nM; in the experiment with PRKAG2 (CATDS: 1.3647831185805001E-2), 82.8 nM; with RPS6KA4 (compound concentrations: 100 nM and 1000 nM (sheet 'Samples'), CATDS: 8.4346807860121598E-3), 330 nM; with STK4, 872 nM; in the experiment on TNK1 (compound concentrations: 100 nM and 1000 nM (sheet 'Samples'), CATDS: 3.9834731570335402E-2), 11.9 nM.
`CN(c1ccc(NC(=O)Nc2cccc(Cl)c2)cc1)c1ccnc(N)n1.Cl` [GW830707A]: the potency estimated from few doses in the experiment on ATM (compound concentrations: 100 nM and 1000 nM (sheet 'Samples'), CATDS: 7.3316367539925598E-2) is 4.81 nM; with AURKA (CATDS: 1.10158492855777E-2), 1100 nM; with BCR (compound concentrations: 100 nM and 1000 nM (sheet 'Samples'), CATDS: 2.64796261985909E-2) it was 26.5 nM; in the experiment with EPHA4 (compound concentrations: 100 nM and 1000 nM (sheet 'Samples'), CATDS: 2.6652421745355599E-2), 26.2 nM; with EPHA5 (compound concentrations: 100 nM and 1000 nM (sheet 'Samples'), CATDS: 2.89918726046417E-2), 22 nM; in the experiment with EPHB2 (compound concentrations: 100 nM and 1000 nM (sheet 'Samples'), CATDS: 3.95108410825031E-2), 12.4 nM. Moreover, the potency estimated from few doses in the experiment on EPHB4 (compound concentrations: 100 nM and 1000 nM (sheet 'Samples'), CATDS: 6.0687941062208699E-2) was 6.3 nM; in the experiment with PRKACA (compound concentrations: 100 nM and 1000 nM (sheet 'Samples'), CATDS: 2.4809932188679999E-2), 30.7 nM; in the experiment with PRKACB (compound concentrations: 100 nM and 1000 nM (sheet 'Samples'), CATDS: 1.9106655898432998E-2) it was 60.7 nM; in the experiment on TNK1 (compound concentrations: 100 nM and 1000 nM (sheet 'Samples'), CATDS: 0.104039802479183) it was 3.01 nM; in the experiment on TNK2 (compound concentrations: 100 nM and 1000 nM (sheet 'Samples'), CATDS: 3.7589632297420301E-2) it was 13.5 nM.
